Structures are written as SMILES. Compounds without any hit were thinned out: in the full panel of roughly 83,000, 20% have a hit.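 Compound tested at a single concentration for 48 hours in 96-well plates; a percent growth value below 10 was scored as active.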 A number with no mark means an inactive call. Calls of active or inactive are those of the source.

Assay in all cases: NCI-60 one-dose screen, 48 h (100 = growth as untreated, 0 = no growth, -100 = all killed)
In one assay the test system is NCI-H226 lung. Conditions: 10 µM unless noted.
For a further assay, the system named is NCI-H460 lung. As to conditions: 10 µM unless noted.
A further assay has as its system 786-0 renal. Conditions: 10 µM unless noted.
The next assay relates to MDA-MB-231 breast. As to conditions: 10 µM unless noted.
Another assay concerns SF-268 CNS. As to conditions: 10 µM unless noted.
For a further assay, the system named is SF-539 CNS. As to conditions: 10 µM unless noted.
The next assay concerns M14 melanoma. Conditions: 10 µM unless noted.
For a further assay, the system named is HCT-15 colon. As to conditions: 10 µM.
The test system of another assay is UACC-62 melanoma. As to conditions: 10 µM unless noted.
Another assay has as its system UO-31 renal. Conditions: 10 µM unless noted.
A further assay deals with TK-10 renal. Conditions: 10 µM unless noted.
The test system of another assay is ACHN renal. Conditions: 10 µM unless noted.
The test system of another assay is HL-60(TB) leukemia. Conditions: 10 µM unless noted.
The test system of another assay is NCI/ADR-RES ovarian. Conditions: 10 µM unless noted.
For the next assay, the system named is T-47D breast. As to conditions: 10 µM unless noted.
The subject of another assay is MDA-MB-435 melanoma. Conditions: 10 µM unless noted.
The test system of another assay is SW-620 colon. As to conditions: 10 µM unless noted.
A further assay deals with MCF7 breast. As to conditions: 10 µM unless noted.
The subject of the next assay is HCT-116 colon. As to conditions: 10 µM unless noted.
Another assay concerns KM12 colon. Conditions: 10 µM unless noted.

Regarding `CN1CC2CCC(C1)C2=O`, the growth was 103% in the assay on NCI-H226 lung; 104% with NCI-H460 lung; 97.1% in the assay on 786-0 renal; 124% in the assay on MDA-MB-231 breast; 106% with SF-268 CNS; 105% in the assay with SF-539 CNS. Moreover, the growth in the assay with M14 melanoma is 98.2%; in the assay with HCT-15 colon it was 106%; in the assay with UACC-62 melanoma, 110%; with UO-31 renal, 62.7%; in the assay with TK-10 renal, 93%; in the assay on ACHN renal it was 102%. Also, the growth in the assay with HL-60(TB) leukemia was 96.3%; in the assay with NCI/ADR-RES ovarian it was 106%; in the assay with T-47D breast it was 102%; in the assay with MDA-MB-435 melanoma it was 97.7%; in the assay with SW-620 colon, 104%; in the assay on MCF7 breast, 102%. Also, the growth is 95.4% with HCT-116 colon and 115% in the assay with KM12 colon.
Consider `ClCCN(CCCl)c1ccc(/C=C\c2ccnc3ccccc23)cc1`, for which the growth is 69.1% with NCI-H226 lung; 56.3% with NCI-H460 lung; 84.2% in the assay on 786-0 renal; 92.2% with MDA-MB-231 breast; 94.9% with SF-268 CNS; 92.5% in the assay on SF-539 CNS. Also, the growth in the assay with M14 melanoma is 85.5%; in the assay with HCT-15 colon it was 75%; with UACC-62 melanoma it was 59.2%; in the assay on UO-31 renal, 70.8%; in the assay on ACHN renal, 76%; in the assay on HL-60(TB) leukemia it was 46.8%. The growth with NCI/ADR-RES ovarian is 80.4%; with T-47D breast, 63.1%; with MDA-MB-435 melanoma, 76%; in the assay with SW-620 colon, 77.2%; with MCF7 breast it was 61.5%; in the assay with HCT-116 colon, 52.2%. Also, the growth with KM12 colon is 83.1%.
As to `COc1cc(C2CC(=O)Nc3nc(N)[se]c32)cc(OC)c1OC` (stereo unspecified), the growth was 103% in the assay on NCI-H226 lung; 25.1% in the assay with NCI-H460 lung; 114% in the assay with 786-0 renal; 101% in the assay on MDA-MB-231 breast; 101% with SF-268 CNS; 101% in the assay on SF-539 CNS. For the same compound, the growth in the assay with M14 melanoma was 115%; with HCT-15 colon it was 109%; in the assay with UACC-62 melanoma, 117%; in the assay on UO-31 renal it was 99.9%; in the assay with ACHN renal, 103%; in the assay with HL-60(TB) leukemia, 89.1%. Further, the growth was 107% with NCI/ADR-RES ovarian; 74.5% in the assay with T-47D breast; 105% in the assay with MDA-MB-435 melanoma; 109% in the assay with SW-620 colon; 98.6% in the assay on MCF7 breast; 74.9% in the assay with HCT-116 colon. In the assay with KM12 colon, the growth is 56.7%.
Regarding `Oc1ccccc1OB(Oc1ccccc1O)N(CCCl)CCCl`, the growth is 101% with NCI-H226 lung; 68.3% in the assay on NCI-H460 lung; 92.3% in the assay with 786-0 renal; 71% with MDA-MB-231 breast; 63.5% in the assay on SF-268 CNS; 63.2% in the assay on SF-539 CNS. The growth in the assay on M14 melanoma is 85.2%; in the assay with HCT-15 colon it was 75.7%; in the assay with UACC-62 melanoma, 94.7%; in the assay with UO-31 renal, 51.9%; in the assay with TK-10 renal it was 98.9%; with ACHN renal it was 86.1%. Also, the growth in the assay on HL-60(TB) leukemia was 0.713% (active); in the assay on NCI/ADR-RES ovarian, 85%; in the assay on T-47D breast, 101%; in the assay on MDA-MB-435 melanoma, 87.4%; with SW-620 colon, 82.9%; in the assay with MCF7 breast, 88.2%. Moreover, the growth is 86.8% in the assay on HCT-116 colon and 69.4% with KM12 colon.
For the compound `CC(C)CCC[C@@H](C)[C@H]1CC[C@H]2[C@@H]3CC=C4C[C@@H](OC(=O)Cc5ccc(N(CCCl)CCCl)cc5)CC[C@]4(C)[C@H]3CC[C@]12C`, the growth with NCI-H226 lung is 94.3%; in the assay with NCI-H460 lung it was 97.8%; with 786-0 renal it was 96.7%; in the assay on MDA-MB-231 breast, 101%; with SF-268 CNS it was 108%; in the assay with SF-539 CNS it was 94.1%. The growth in the assay with M14 melanoma was 108%; with HCT-15 colon, 108%; in the assay on UACC-62 melanoma, 94.4%; in the assay on UO-31 renal it was 90%; in the assay on TK-10 renal, 159%; in the assay with ACHN renal, 100%. In addition, the growth with HL-60(TB) leukemia was 86.9%; in the assay on NCI/ADR-RES ovarian, 102%; with T-47D breast, 106%; in the assay on MDA-MB-435 melanoma, 113%; with SW-620 colon, 109%; with HCT-116 colon it was 103%. Also, the growth in the assay with KM12 colon is 109%.
Turning to `CSc1ccccc1NP1(=O)OCC(C)([N+](=O)[O-])CO1` (stereo unspecified), the growth in the assay with NCI-H226 lung was 98.4%; in the assay on NCI-H460 lung it was 101%; in the assay with 786-0 renal, 113%; in the assay with MDA-MB-231 breast, 105%; in the assay on SF-268 CNS, 105%; with SF-539 CNS, 91.4%. Besides, the growth in the assay on M14 melanoma was 101%; in the assay with HCT-15 colon, 93.1%; in the assay with UACC-62 melanoma, 101%; with UO-31 renal, 78.3%; in the assay with TK-10 renal it was 110%; in the assay with ACHN renal, 97.5%. Further, the growth is 56.7% in the assay with HL-60(TB) leukemia; 109% with NCI/ADR-RES ovarian; 96% in the assay on T-47D breast; 107% with MDA-MB-435 melanoma; 101% in the assay on SW-620 colon; 98.1% with MCF7 breast. Also, the values for the growth in the assay with HCT-116 colon and in the assay with KM12 colon were 98% and 104%, respectively.
With `CNC(=O)O/N=C(/C)c1ccc(Cl)cc1`, the growth was 92.1% with NCI-H226 lung; 113% in the assay on NCI-H460 lung; 90.7% in the assay with 786-0 renal; 120% with MDA-MB-231 breast; 110% in the assay on SF-268 CNS; 125% in the assay with SF-539 CNS. Further, the growth with M14 melanoma was 98.7%; in the assay on UACC-62 melanoma, 114%; with UO-31 renal it was 83.8%; in the assay on TK-10 renal, 91.6%; with ACHN renal, 129%; in the assay on HL-60(TB) leukemia, 92.1%. Also, the growth is 109% in the assay with NCI/ADR-RES ovarian; 91.8% in the assay on T-47D breast; 98.3% in the assay on MDA-MB-435 melanoma; 117% in the assay on SW-620 colon; 96.6% in the assay with MCF7 breast; 99.9% in the assay with HCT-116 colon. Also, the growth in the assay with KM12 colon was 114%.
Take `C[C@]12CC[C@H]3[C@@H](C[C@@H]4N=C(c5ccc(O)cc5)S[C@@]45C[C@H](O)CC[C@]35C)[C@@H]1CC[C@@H]2O`: the growth in the assay with NCI-H226 lung is 110%; in the assay on NCI-H460 lung, 41.9%; with 786-0 renal it was 8.35% (active); in the assay with MDA-MB-231 breast, 56.2%; in the assay on SF-268 CNS it was 48.6%; in the assay with SF-539 CNS, 8.02% (active). The growth was 60.5% in the assay on M14 melanoma; 29.5% in the assay with HCT-15 colon; 28.7% in the assay with UACC-62 melanoma; 9.33% (active) with UO-31 renal; 89.3% with TK-10 renal; 46% in the assay with ACHN renal. In addition, the growth was 22.7% in the assay with HL-60(TB) leukemia; 76.8% in the assay with NCI/ADR-RES ovarian; 67.7% with T-47D breast; 92% in the assay on MDA-MB-435 melanoma; 71.7% with SW-620 colon; 42.6% in the assay with MCF7 breast. Besides, the growth with HCT-116 colon was 43.8%; in the assay on KM12 colon it was 60.8%.
